From PubChem BioAssay
Calls of active or inactive are those of the source. Unless noted, how the calls were made is not given here.

Key:
[1] = test system: Wnt5a (protein binding on small-molecule microarray); experiment: Wnt5a binders on small-molecule microarray, primary screen, biophysical, 635/667 nm fluorescence (AID 1142); conditions: 635 nm fluorescence, higher = more signal;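 further: fluorescence read at 667 nm with signal to noise per printed feature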
[2] = cell viability in Huh7 cells, primary screen, cytotoxicity control for HCV replication inhibitor project, CellTiter-Glo luminescence, basal, 48 h (AID 1143); conditions: Huh7 HCV replicon, higher = more signal, called active from +8 up or from −8 down;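 further: Huh7 hepatoma cells carrying a hepatitis C replication reporter with no stimulus; test concentration not given here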
[3] = P. aeruginosa biofilm formation inhibitors, primary screen, PAO1 strain, BacTiter-Glo luminescence, LB-PBS (AID 1144); conditions: 12 h, higher = more signal
[4] = CREB reporter modulators without forskolin, primary screen, cell-based, PC12, CRE-LacZ reporter, unstimulated (AID 1145); conditions: no forskolin, luminescence, 4.5 h, higher = more signal, called active from +8 up or from −8 down
[5] = CREB reporter modulators under forskolin, primary screen, cell-based, PC12, CRE-LacZ reporter, forskolin-stimulated (AID 1146); conditions: luminescence, 4.5 h, higher = more signal, called active from +8 up or from −8 down;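 further: PC12 cells with 6xCRE LacZ reporter stimulated by forskolin 10 µM; beta-galactosidase reporter signal reflecting CREB driven transcription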
[6] = target: Streptavidin (Streptomyces avidinii) (UniProt P22629); experiment: streptavidin binders on small-molecule microarray, primary screen, artefact control for SMM compound annotation, biophysical, 635/667 nm fluorescence (AID 1147); conditions: streptavidin binding, higher = more signal;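 further: signal reflects streptavidin binding to arrayed compounds as a control protein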
Chain of Streptavidin (Streptomyces avidinii) (P22629 whole entry, looked up): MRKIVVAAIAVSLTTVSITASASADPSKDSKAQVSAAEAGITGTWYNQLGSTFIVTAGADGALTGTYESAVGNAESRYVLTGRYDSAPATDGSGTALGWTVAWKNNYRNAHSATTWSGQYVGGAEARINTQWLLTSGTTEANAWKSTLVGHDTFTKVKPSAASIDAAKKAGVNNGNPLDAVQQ

[7] = small-molecule binders of probe aInhba, primary screen, biochemical, small-molecule microarray, 635/667 nm fluorescence (AID 1148); conditions: higher = more signal;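 further: score merges 667nm spot fluorescence with signal-to-noise for antibody binding to printed compounds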
[8] = target: Torsin-1A (Homo sapiens) (UniProt O14656); experiment: torsin A binders from cell lysate, primary screen, small-molecule microarray, wild-type, 635/667 nm (AID 1149); conditions: COS7 hTOR1A-WT lysate, 635 nm fluorescence, higher = more signal
Chain of Torsin-1A (Homo sapiens) (O14656 whole entry, looked up): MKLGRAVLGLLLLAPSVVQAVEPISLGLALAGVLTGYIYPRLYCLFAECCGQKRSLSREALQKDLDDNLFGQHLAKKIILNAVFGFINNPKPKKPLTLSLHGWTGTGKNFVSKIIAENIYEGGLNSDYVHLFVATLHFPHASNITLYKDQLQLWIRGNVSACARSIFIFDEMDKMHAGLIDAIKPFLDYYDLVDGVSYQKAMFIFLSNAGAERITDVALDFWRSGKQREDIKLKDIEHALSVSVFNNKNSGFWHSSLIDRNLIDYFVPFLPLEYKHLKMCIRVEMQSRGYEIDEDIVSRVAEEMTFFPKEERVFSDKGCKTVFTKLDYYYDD

[9] = target: Torsin-1A (Homo sapiens) (UniProt O14656); experiment: small-molecule binders of mutant TOR1A in lysate, primary screen, cell lysate, small-molecule microarray, COS7 lysate, 635/667 nm fluorescence (AID 1150); conditions: COS7 hTOR1A mutant lysate, 635 nm fluorescence, higher = more signal;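 further: score pools 667 nm emission and signal to noise measuring lysate protein binding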
[10] = test system: Sonic hedgehog protein (Shh); experiment: small-molecule binders of Shh protein, primary screen, biochemical, small-molecule microarray, 635/667 nm fluorescence (AID 1151); conditions: small-molecule microarray binding, 635 nm fluorescence; higher = more signal;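 further: Shh protein binding to compounds spotted on small-molecule microarray slides; score combines spot fluorescence intensity with signal-to-noise across triplicate slides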
[11] = E. coli DRC41 culture turbidity changes, primary screen, E. coli filamentation inducer project, strain DRC41, OD650, 48 h (AID 1152);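 further: E. coli MC1000 strain DRC41 lacking acrAB efflux pump and sulA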; conditions: E. coli DRC41 (acrAB sulA), higher = more signal, called active from +8 up or from −8 down
[12] = small-molecule binders of probe aLefty1, primary screen, biochemical, small-molecule microarray, 635/667 nm fluorescence (AID 1153); conditions: higher = more signal;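 further: score merges spot fluorescence with signal-to-noise ratio from the scanned slide images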
[13] = PSAC antagonists in infected red cells, primary screen, cell-based, P. falciparum Indochina, OD700, 1 h (AID 1154); conditions: P. falciparum Indochina infected RBC osmotic lysis, higher = more signal, called active from +8 up or from −8 down
[14] = PSAC antagonists in infected red cells, primary screen, cell-based, P. falciparum Indochina, OD700, 2 h (AID 1155);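 further: lysis reports solute entry through the parasite surface anion channel PSAC; channel blockers reduce lysis of infected cells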; conditions: P. falciparum Indochina infected erythrocytes, osmotic lysis OD700; higher = more signal, called active from +8 up or from −8 down
[15] = osmotic lysis modulators in infected erythrocytes, primary screen, PSAC antagonist project, cell-based, P. falciparum Indochina, OD700, 3 h (AID 1156); conditions: higher = more signal, called active from +8 up or from −8 down
[16] = PSAC antagonists in infected red cells, primary screen, cell-based, P. falciparum Indochina, OD700, 18 h (AID 1157); conditions: P. falciparum Indochina infected erythrocytes, osmotic lysis OD700, 18 h; higher = more signal, called active from +8 up or from −8 down
[17] = modulators of S6 phosphorylation in cells, primary screen, cell-based, A549, cytoblot, luminescence, serum-stimulated (AID 1158); conditions: A549 phospho-S6 cytoblot, 5 h, higher = more signal;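 further: serum-stimulated A549 lung adenocarcinoma cells; signal is phosphorylated S6 detected by cytoblot immunostaining with HRP secondary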
[18] = target: NADPH oxidase 2 (Homo sapiens) (UniProt P04839); experiment: NOX2-dependent H2O2 signal modulators, primary screen, NOX inhibitor project, cell-based, HEK293-NOX2, PMA-stimulated, Amplex Red fluorescence (AID 1159); conditions: 45 min, higher = more signal, called active from +8 up or from −8 down; further: test concentration not given here
Chain of NADPH oxidase 2 (Homo sapiens) (P04839 whole entry, looked up): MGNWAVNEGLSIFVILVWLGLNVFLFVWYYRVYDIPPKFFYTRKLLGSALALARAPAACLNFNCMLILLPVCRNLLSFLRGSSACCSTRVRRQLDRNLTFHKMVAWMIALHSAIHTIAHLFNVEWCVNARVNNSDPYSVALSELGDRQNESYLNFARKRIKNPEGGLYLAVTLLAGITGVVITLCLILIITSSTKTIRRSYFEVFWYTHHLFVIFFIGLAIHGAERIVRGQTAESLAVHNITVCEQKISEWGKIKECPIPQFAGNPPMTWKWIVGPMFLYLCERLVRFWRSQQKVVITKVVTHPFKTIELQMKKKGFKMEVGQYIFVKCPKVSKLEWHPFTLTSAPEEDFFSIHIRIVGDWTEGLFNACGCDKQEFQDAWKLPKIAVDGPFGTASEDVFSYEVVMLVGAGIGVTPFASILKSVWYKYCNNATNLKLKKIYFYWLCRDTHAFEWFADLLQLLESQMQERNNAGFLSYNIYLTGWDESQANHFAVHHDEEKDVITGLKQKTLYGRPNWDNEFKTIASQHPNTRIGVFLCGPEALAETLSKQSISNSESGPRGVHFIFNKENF

[19] = target: NADPH oxidase 4 (Homo sapiens) (UniProt Q9NPH5); experiment: NOX4-dependent H2O2 signal modulators, primary screen, NOX inhibitor project, cell-based, HEK293-NOX4, tetracycline-induced, Amplex Red fluorescence (AID 1160); conditions: 45 min, higher = more signal, called active from +8 up or from −8 down
Chain of NADPH oxidase 4 (Homo sapiens) (Q9NPH5 whole entry, looked up): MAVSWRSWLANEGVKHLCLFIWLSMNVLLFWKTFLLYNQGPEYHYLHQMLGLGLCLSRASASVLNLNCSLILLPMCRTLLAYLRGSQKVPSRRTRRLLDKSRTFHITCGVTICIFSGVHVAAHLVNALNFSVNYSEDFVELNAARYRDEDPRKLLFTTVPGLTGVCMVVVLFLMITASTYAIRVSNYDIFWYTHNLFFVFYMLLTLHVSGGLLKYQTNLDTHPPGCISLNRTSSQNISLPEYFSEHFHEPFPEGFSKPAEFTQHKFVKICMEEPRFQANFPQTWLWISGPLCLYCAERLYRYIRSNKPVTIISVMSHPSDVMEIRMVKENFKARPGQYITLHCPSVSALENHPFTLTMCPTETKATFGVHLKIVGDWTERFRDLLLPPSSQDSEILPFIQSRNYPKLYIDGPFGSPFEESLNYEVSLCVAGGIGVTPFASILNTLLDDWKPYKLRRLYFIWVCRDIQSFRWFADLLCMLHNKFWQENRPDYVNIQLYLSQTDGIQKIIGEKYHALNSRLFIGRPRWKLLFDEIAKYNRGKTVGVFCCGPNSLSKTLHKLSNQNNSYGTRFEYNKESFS

[20] = target: NADPH oxidase 5 (Homo sapiens) (UniProt Q96PH1); experiment: NOX5-dependent H2O2 signal modulators, primary screen, NOX inhibitor project, cell-based, HEK293-NOX5, Amplex Red fluorescence (AID 1161); conditions: HEK293-NOX5, ionomycin, 45 min, higher = more signal
Chain of NADPH oxidase 5 (Homo sapiens) (Q96PH1 whole entry, looked up): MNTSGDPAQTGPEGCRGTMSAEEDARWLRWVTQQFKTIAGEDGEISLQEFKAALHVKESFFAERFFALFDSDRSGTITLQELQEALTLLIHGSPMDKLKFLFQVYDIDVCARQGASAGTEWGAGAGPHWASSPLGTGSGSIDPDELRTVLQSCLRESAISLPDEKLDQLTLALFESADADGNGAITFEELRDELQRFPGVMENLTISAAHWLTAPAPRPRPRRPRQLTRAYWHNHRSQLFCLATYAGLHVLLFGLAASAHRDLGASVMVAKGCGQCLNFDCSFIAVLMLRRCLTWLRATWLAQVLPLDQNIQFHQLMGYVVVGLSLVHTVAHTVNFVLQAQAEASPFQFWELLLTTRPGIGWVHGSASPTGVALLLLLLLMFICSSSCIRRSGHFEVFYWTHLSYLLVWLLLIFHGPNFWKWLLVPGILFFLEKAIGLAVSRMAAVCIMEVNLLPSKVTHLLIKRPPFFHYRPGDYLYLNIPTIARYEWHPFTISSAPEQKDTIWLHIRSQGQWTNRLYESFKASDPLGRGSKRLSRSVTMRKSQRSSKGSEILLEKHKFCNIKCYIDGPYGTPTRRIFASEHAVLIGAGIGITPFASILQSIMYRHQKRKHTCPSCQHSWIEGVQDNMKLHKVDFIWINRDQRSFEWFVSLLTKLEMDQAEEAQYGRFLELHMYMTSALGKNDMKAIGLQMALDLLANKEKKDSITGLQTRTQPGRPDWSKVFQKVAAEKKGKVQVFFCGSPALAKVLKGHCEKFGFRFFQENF

O=C(NC1CC1)[C@@H]1c2ccccc2C(=O)N(Cc2ccc(OC(F)(F)F)cc2)[C@H]1c1ccc(CO)cc1
composite z-score [1]: 0.227
z-score [2]: -2.05 (inactive)
z-score [3]: -1.32 (inactive)
z-score [4]: 0.441 (inactive)
z-score [5]: -0.673 (inactive)
composite z-score [6]: -0.894
composite z-score [7]: -0.176
composite z-score [8]: -0.0394
composite z-score [9]: 0.136
composite z-score [10]: 0.391
z-score [11]: 0.93 (inactive)
composite z-score [12]: 0.118
z-score [13]: 1.49 (inactive)
z-score [14]: -0.538 (inactive)
z-score [15]: 2.44 (inactive)
z-score [16]: -1.2 (inactive)
z-score [17]: 0.358
z-score [18]: 0.0746 (inactive)
z-score [19]: -0.866 (inactive)
z-score [20]: -0.523

COC(=O)C1=CC(CCCO)=CC(c2cccs2)N(Cc2cc3c(cc2Br)OCO3)C=C1C(=O)OC (stereo not given)
composite z-score [1]: 0.46
z-score [2]: -1.96 (inactive)
z-score [3]: 0.587 (inactive)
z-score [4]: 0.326 (inactive)
z-score [5]: 0.458 (inactive)
composite z-score [6]: 1.99
composite z-score [7]: 0.0659
composite z-score [8]: 0.565
composite z-score [9]: 1.12
composite z-score [10]: 0.322
z-score [11]: 0.801 (inactive)
composite z-score [12]: -0.0629
z-score [13]: 5.84 (inactive)
z-score [14]: 1.17 (inactive)
z-score [15]: 0.277 (inactive)
z-score [16]: 0.621 (inactive)
z-score [17]: -0.176
z-score [18]: 1 (inactive)
z-score [19]: -1.26 (inactive)
z-score [20]: 1.05

COC(=O)C(CC#Cc1ccc2c(c1)[C@]1(C(=O)N2)[C@H](C(=O)N2CCc3cc(OC)c(OC)cc3C2)[C@H]2C(=O)O[C@H](c3ccccc3)[C@H](c3ccccc3)N2[C@@H]1c1ccccc1OCCO)C(=O)OC
composite z-score [1]: 0.345
z-score [2]: -2.91 (inactive)
z-score [3]: -0.375 (inactive)
z-score [4]: -0.168 (inactive)
z-score [5]: 0.214 (inactive)
composite z-score [6]: 1
composite z-score [7]: 0.0561
composite z-score [8]: 0.885
composite z-score [9]: 1.15
composite z-score [10]: 1.99
z-score [11]: 0.113 (inactive)
composite z-score [12]: 0.0429
z-score [13]: 2.85 (inactive)
z-score [14]: 1.76 (inactive)
z-score [15]: 0.848 (inactive)
z-score [16]: 1.08 (inactive)
z-score [17]: -0.416
z-score [18]: 2.02 (inactive)
z-score [19]: 0.405 (inactive)
z-score [20]: 1.9

CC(C)OC(=O)CC(=O)CC(O)c1cccc([N+](=O)[O-])c1 (stereo not given)
composite z-score [1]: 0.457
z-score [2]: -3.92 (inactive)
z-score [3]: -2.34 (inactive)
z-score [4]: -0.676 (inactive)
z-score [5]: -0.185 (inactive)
composite z-score [6]: 1.14
composite z-score [7]: -0.0221
composite z-score [8]: -0.324
composite z-score [9]: 2.75
composite z-score [10]: -0.352
z-score [11]: 1.27 (inactive)
composite z-score [12]: 0.318
z-score [13]: 3.27 (inactive)
z-score [14]: 0.79 (inactive)
z-score [15]: -1.39 (inactive)
z-score [16]: -0.295 (inactive)
z-score [17]: 2.1
z-score [18]: -0.068 (inactive)
z-score [19]: 0.147 (inactive)
z-score [20]: 0.435
